Consider 32 molecules from article PMC9911399, “Two distinct binding modes provide the RNA-binding protein RbFox with extraordinary sequence specificity”.

Substitutions are numbered along the chain they refer to; changes in the protein carry UniProt numbers. In all, about 16,000 sequences were measured (“ka relative to ugcaugu”: median about 0.0091, highest 2% from about 0.032 on). The full list was thinned out, with the highest values kept by preference.

T1: RBFOX1 RRM (Homo sapiens, UniProt Q9NWB1 109-208)
T1 sequence: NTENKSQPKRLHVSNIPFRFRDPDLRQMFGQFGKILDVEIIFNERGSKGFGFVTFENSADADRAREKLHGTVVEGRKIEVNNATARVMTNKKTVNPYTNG

B1: AGCCGGG (DNA:RNA)
RNA: GGGAGACCGGAAUUCAGAUUGUCCAGCCGGGUUAAAUCCCGUCGUAGCCACCA
DNA 1: CAATCTGAATTCCGGTCTCCC
DNA 2: TGGTGGCTACGACGGGATT
B2: GUUCCGG (DNA:RNA)
RNA: B1 RNA with A25G, G26U, C27U, G29C
DNA 1: CAATCTGAATTCCGGTCTCCC
DNA 2: TGGTGGCTACGACGGGATT
B3: UUCCAAA (DNA:RNA)
RNA: B1 RNA with A25U, G26U, G29A, G30A, G31A
DNA 1: CAATCTGAATTCCGGTCTCCC
DNA 2: TGGTGGCTACGACGGGATT
B4: GACAUUG (DNA:RNA)
RNA: B1 RNA with A25G, G26A, C28A, G29U, G30U
DNA 1: CAATCTGAATTCCGGTCTCCC
DNA 2: TGGTGGCTACGACGGGATT
B5: GCUAGUA (DNA:RNA)
RNA: B1 RNA with A25G, G26C, C27U, C28A, G30U, G31A
DNA 1: CAATCTGAATTCCGGTCTCCC
DNA 2: TGGTGGCTACGACGGGATT
B6: GCAAACC (DNA:RNA)
RNA: GGGAGACCGGAAUUCAGAUUGUCCGCAAACCUUAAAUCCCGUCGUAGCCACCA
DNA 1: CAATCTGAATTCCGGTCTCCC
DNA 2: TGGTGGCTACGACGGGATT
B7: GCGUGGG (DNA:RNA)
RNA: B1 RNA with A25G, G26C, C27G, C28U
DNA 1: CAATCTGAATTCCGGTCTCCC
DNA 2: TGGTGGCTACGACGGGATT
B8: AGAAUCG (DNA:RNA)
RNA: B1 RNA with C27A, C28A, G29U, G30C
DNA 1: CAATCTGAATTCCGGTCTCCC
DNA 2: TGGTGGCTACGACGGGATT
B9: AAGCGGU (DNA:RNA)
RNA: B1 RNA with G26A, C27G, G31U
DNA 1: CAATCTGAATTCCGGTCTCCC
DNA 2: TGGTGGCTACGACGGGATT
B10: AAAGAAG (DNA:RNA)
RNA: B1 RNA with G26A, C27A, C28G, G29A, G30A
DNA 1: CAATCTGAATTCCGGTCTCCC
DNA 2: TGGTGGCTACGACGGGATT
B11: GCGCUUC (DNA:RNA)
RNA: B6 RNA with A27G, A28C, A29U, C30U
DNA 1: CAATCTGAATTCCGGTCTCCC
DNA 2: TGGTGGCTACGACGGGATT
B12: CGUCCGC (DNA:RNA)
RNA: B1 RNA with A25C, C27U, G29C, G31C
DNA 1: CAATCTGAATTCCGGTCTCCC
DNA 2: TGGTGGCTACGACGGGATT
B13: GUCCCGC (DNA:RNA)
RNA: B1 RNA with A25G, G26U, G29C, G31C
DNA 1: CAATCTGAATTCCGGTCTCCC
DNA 2: TGGTGGCTACGACGGGATT
B14: GCUUCCG (DNA:RNA)
RNA: B6 RNA with A27U, A28U, A29C, C31G
DNA 1: CAATCTGAATTCCGGTCTCCC
DNA 2: TGGTGGCTACGACGGGATT
B15: GCUUCUG (DNA:RNA)
RNA: B6 RNA with A27U, A28U, A29C, C30U, C31G
DNA 1: CAATCTGAATTCCGGTCTCCC
DNA 2: TGGTGGCTACGACGGGATT
B16: GCUUGUG (DNA:RNA)
RNA: B1 RNA with A25G, G26C, C27U, C28U, G30U
DNA 1: CAATCTGAATTCCGGTCTCCC
DNA 2: TGGTGGCTACGACGGGATT
B17: ACUGUGU (DNA:RNA)
RNA: B1 RNA with G26C, C27U, C28G, G29U, G31U
DNA 1: CAATCTGAATTCCGGTCTCCC
DNA 2: TGGTGGCTACGACGGGATT
B18: ACCCUUU (DNA:RNA)
RNA: B1 RNA with G26C, G29U, G30U, G31U
DNA 1: CAATCTGAATTCCGGTCTCCC
DNA 2: TGGTGGCTACGACGGGATT
B19: GACAGCA (DNA:RNA)
RNA: B6 RNA with C26A, A27C, A29G, C31A
DNA 1: CAATCTGAATTCCGGTCTCCC
DNA 2: TGGTGGCTACGACGGGATT
B20: GUGAAUA (DNA:RNA)
RNA: B6 RNA with C26U, A27G, C30U, C31A
DNA 1: CAATCTGAATTCCGGTCTCCC
DNA 2: TGGTGGCTACGACGGGATT
B21: UGGGUGU (DNA:RNA)
RNA: B1 RNA with A25U, C27G, C28G, G29U, G31U
DNA 1: CAATCTGAATTCCGGTCTCCC
DNA 2: TGGTGGCTACGACGGGATT
B22: UGGGGAG (DNA:RNA)
RNA: B1 RNA with A25U, C27G, C28G, G30A
DNA 1: CAATCTGAATTCCGGTCTCCC
DNA 2: TGGTGGCTACGACGGGATT
B23: UGGAGUU (DNA:RNA)
RNA: B1 RNA with A25U, C27G, C28A, G30U, G31U
DNA 1: CAATCTGAATTCCGGTCTCCC
DNA 2: TGGTGGCTACGACGGGATT
B24: UGGUGUU (DNA:RNA)
RNA: B1 RNA with A25U, C27G, C28U, G30U, G31U
DNA 1: CAATCTGAATTCCGGTCTCCC
DNA 2: TGGTGGCTACGACGGGATT
B25: CUGGUGU (DNA:RNA)
RNA: B1 RNA with A25C, G26U, C27G, C28G, G29U, G31U
DNA 1: CAATCTGAATTCCGGTCTCCC
DNA 2: TGGTGGCTACGACGGGATT
B26: UGGGAGU (DNA:RNA)
RNA: B1 RNA with A25U, C27G, C28G, G29A, G31U
DNA 1: CAATCTGAATTCCGGTCTCCC
DNA 2: TGGTGGCTACGACGGGATT
B27: UGGAAGU (DNA:RNA)
RNA: B1 RNA with A25U, C27G, C28A, G29A, G31U
DNA 1: CAATCTGAATTCCGGTCTCCC
DNA 2: TGGTGGCTACGACGGGATT
B28: UGGGAAG (DNA:RNA)
RNA: B1 RNA with A25U, C27G, C28G, G29A, G30A
DNA 1: CAATCTGAATTCCGGTCTCCC
DNA 2: TGGTGGCTACGACGGGATT
B29: UGGUGGG (DNA:RNA)
RNA: B1 RNA with A25U, C27G, C28U
DNA 1: CAATCTGAATTCCGGTCTCCC
DNA 2: TGGTGGCTACGACGGGATT
B30: CUGGAAG (DNA:RNA)
RNA: B1 RNA with A25C, G26U, C27G, C28G, G29A, G30A
DNA 1: CAATCTGAATTCCGGTCTCCC
DNA 2: TGGTGGCTACGACGGGATT
B31: UGGGGAA (DNA:RNA)
RNA: B1 RNA with A25U, C27G, C28G, G30A, G31A
DNA 1: CAATCTGAATTCCGGTCTCCC
DNA 2: TGGTGGCTACGACGGGATT
B32: UGGGGUG (DNA:RNA)
RNA: B1 RNA with A25U, C27G, C28G, G30U
DNA 1: CAATCTGAATTCCGGTCTCCC
DNA 2: TGGTGGCTACGACGGGATT

The assay concerns the target T1, RBFOX1 RRM. The assay is described as follows: EMSA; HiTS-Eq, 1 nM pool, 10 min; buffer printed only for the single-RNA assays: 10 mM Tris pH 7.5, 150 mM NaCl, 3.4 mM EDTA, 0.001% NP-40, 30 C. To be noted: tags: His6 N-terminal (pET28a); label: 5' 32P. The procedure, abridged: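 Purified RbFox RRM (wild type or mutant) was equilibrated for 10 min in 50 µL with 1 nM of a 5′-radiolabelled pool of RNA with 7 randomized nucleotides, its flanks annealed to DNA oligonucleotides, across increasing protein concentrations. Free RNA was separated by 8% native PAGE, excised, reverse-transcribed, PCR-barcoded and sequenced on an Illumina HiSeq 2500. Relative association constants came from read-count changes of each variant against the control reaction, normalised to the cognate motif.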
For orientation: In EMSA bound probe runs differently from free probe, usually more slowly.
Take B1: the binding signal is 0.0115 KA relative to UGCAUGU. As for B2, the figure is 0.0142 KA relative to UGCAUGU; as for B3, 0.00275 KA relative to UGCAUGU. The figure for B4 is 0.0146 KA relative to UGCAUGU; for B5 it is 0.0137 KA relative to UGCAUGU. As for B6, the figure is 0.00398 KA relative to UGCAUGU; as for B7, 0.0174 KA relative to UGCAUGU.

As for B8, the binding signal is 0.00981 KA relative to UGCAUGU. Regarding B9, the binding signal is 0.00838 KA relative to UGCAUGU.

With B10, the binding signal is 0.00539 KA relative to UGCAUGU. The figure for B11 is 0.0175 KA relative to UGCAUGU; for B12 it is 0.00928 KA relative to UGCAUGU. The figure for B13 is 0.0018 KA relative to UGCAUGU; for B14 it is 0.0121 KA relative to UGCAUGU; for B15 it is 0.0318 KA relative to UGCAUGU.

B16: the binding signal was 0.0418 KA relative to UGCAUGU.

Regarding B17, the binding signal was 0.016 KA relative to UGCAUGU.

Regarding B18, the binding signal is 0.00524 KA relative to UGCAUGU. The figure for B19 is 0.0143 KA relative to UGCAUGU; for B20 it is 0.00781 KA relative to UGCAUGU. Take B21: the binding signal is 0.0478 KA relative to UGCAUGU. In the case of B22, the binding signal is 0.0199 KA relative to UGCAUGU.

Take B23: the binding signal was 0.0241 KA relative to UGCAUGU. The figure for B24 is 0.0267 KA relative to UGCAUGU. For B25, the binding signal is 0.0254 KA relative to UGCAUGU.

As to B26, the binding signal was 0.0357 KA relative to UGCAUGU. As for B27, the figure is 0.0205 KA relative to UGCAUGU; as for B28, 0.0374 KA relative to UGCAUGU; as for B29, 0.0153 KA relative to UGCAUGU. As to B30, the binding signal is 0.0188 KA relative to UGCAUGU. As for B31, the figure is 0.0174 KA relative to UGCAUGU; as for B32, 0.0422 KA relative to UGCAUGU.
